# Assay results published in PubChem BioAssay AID504332 (National Center for Advancing Translational Sciences (NCATS), 2011).
# In all, about 350,000 compounds went through this assay and about 31,000 (8.9%) were called active. About 15% were inconclusive and are not listed. This is one part of a sample in which actives are shown more often than they occur. Calls come from the whole dose curve; as a rule, active = well fitted inhibition curve with a large enough effect; inconclusive = small, poorly fitted or top-dose-only effect; inactive = no such curve, though single readings can be large or run the other way.
# Target: Histone-lysine N-methyltransferase EHMT2 (Homo sapiens) (UniProt Q96KQ7)
# Sequence (Q96KQ7 913-1193 limits assumed): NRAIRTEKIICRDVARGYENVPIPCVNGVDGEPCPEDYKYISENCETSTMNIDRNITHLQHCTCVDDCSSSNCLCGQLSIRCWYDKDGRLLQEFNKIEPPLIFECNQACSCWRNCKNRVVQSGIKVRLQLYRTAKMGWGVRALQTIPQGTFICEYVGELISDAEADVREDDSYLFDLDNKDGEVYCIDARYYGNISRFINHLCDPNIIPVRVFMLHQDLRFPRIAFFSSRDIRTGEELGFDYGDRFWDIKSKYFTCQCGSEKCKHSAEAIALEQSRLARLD
# Experiment: qHTS Assay for Inhibitors of Histone Lysine Methyltransferase G9a; note: nearly all actives have a fitted effect of over 75% in size
# Conditions: G9a H3K9 monomethylation, AlphaScreen, 2 h; series mostly up to 59 µM; activity, negative = inhibition: at the top concentration
# Outline: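 Chemiluminescent proximity detection of H3K9 monomethylation, read after 10 min bead incubation in the dark. Reaction: 20 nM G9a, 500 nM biotin-H3K9 peptide, 20 uM SAM cofactor, 2 h, room temperature, following 15 min enzyme-compound preincubation.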
# % is set by controls: 0 for no effect and ±100 for the full control effect; potency is the fitted concentration of half-maximal effect.
Compound,"activity, negative = inhibition",Potency
CCOc1ccccc1/C=c1\sc2nc(-c3ccco3)nn2c1=O,,35.5 µM (active)
COc1ccccc1-c1nc(SC)n[nH]1,-11.3% [at 102 µM] (inactive),
O=C(c1cccs1)N1CCN(C(=O)N2CCOCC2)CC1,24.4% (inactive),
CCC(C)C(=O)Nc1ccccc1N1CCN(c2ccc(F)cc2)CC1 (centres undefined),0.656% [at 102 µM] (inactive),
O=C(NCCCN1CCCC1=O)c1ccc(S(=O)(=O)Nc2ccccc2)cc1,7.97% (inactive),
Cc1ccc(NC(=O)CSc2nc(=O)n(CCN(C)C)c3c2CCCC3)c(C)c1,6.7% [at 0.501 µM] (inactive),
Cc1ccc(Cl)cc1NC(=O)/C(C#N)=C\c1cn(Cc2ccc(F)cc2)c2ccccc12,13.7% (inactive),
CCOc1ccc(S(=O)(=O)N2CCC(C(=O)NCC(=O)Nc3cccc(Cl)c3C)CC2)cc1,15.9% (inactive),
O=C(c1cc2cc(F)ccc2[nH]1)N1CCN(c2ccc(F)cc2)CC1,-8.91% [at 102 µM] (inactive),
Cc1cccc(OCCSc2nc3ccc(NC(=O)COc4ccccc4C)cc3s2)c1,2.36% (inactive),
CCOC(=O)CC1COCCN1C(=O)c1cc(COc2ccc(F)c(F)c2)on1 (centres undefined),-0.953% [at 102 µM] (inactive),
CSc1ccc(C2c3c(oc4ccccc4c3=O)C(=O)N2CCCN2CCOCC2)cc1 (centres undefined),-2.82% (inactive),
COc1cc(OC)cc(-c2nc3nc(C)c(CCC(=O)Nc4ccc(C)cc4)c(C)n3n2)c1,6.77% (inactive),
Cc1nnc(SCC(N)=O)n1CC1CCCO1 (centres undefined),-0.186% [at 2.33 µM] (inactive),
COC(=O)[C@]1(C)CCC[C@@]2(C)C3CC[C@]4(OC(C)=O)C[C@@]3(CCC21)CC4=NO (some centres undefined),3.11% [at 0.501 µM] (inactive),
Cc1ccc(CNC(=O)CCNS(=O)(=O)c2ccc3c(c2)oc(=O)n3C)cc1,-10.2% (inactive),
Cc1ccc(C(=O)CN2C(=O)NC3(CCOc4ccccc43)C2=O)s1 (centres undefined),-5.02% [at 2.33 µM] (inactive),
C#CCOc1ccc(C2CC(=O)Nc3c2c(C)nn3-c2nc(C)cc(C)n2)cc1 (centres undefined),0.767% (inactive),
COc1cccc(NC(=O)CN(C)C(=O)/C=C/c2cn(-c3ccccc3)nc2-c2cccs2)c1,-31.2% [at 102 µM] (inactive),
C=CCNC(=O)COc1coc(CN2CCN(Cc3ccccc3)CC2)cc1=O,18.3% [at 0.501 µM] (inactive),

Compound,"activity, negative = inhibition",Potency
CCOC(=O)N1CCN(C(=O)C2CCN(S(=O)(=O)c3cc(Cl)ccc3OCC)CC2)CC1,25.7% [at 102 µM] (inactive),
COCCCn1c(SCC(=O)Nc2ccccc2)nnc1-c1ccncc1,19.9% (inactive),
O=c1oc2ccccc2cc1-c1cn(-c2ccccc2)c(=S)[nH]1,,1.41 µM (active)
CCOC(=O)C(=O)C1C(=O)Nc2ccccc21 (centres undefined),-47.2% [at 2.33 µM] (inactive),
COc1ccc(CCNC(=O)Cn2c(=O)n(-c3ccccc3)c(=O)c3c(C)c(C)sc32)cc1OC,-27% (inactive),
CC(/C=C/c1ccco1)=N/NC(=O)C1COc2ccccc2O1 (centres undefined),,56.2 µM (active)
Cc1sc2ncn(CC(=O)N3CCN(c4ccc(F)cc4)CC3)c(=O)c2c1S(=O)(=O)N1CCN(c2ncccn2)CC1,-32.7% (inactive),
O=C(CSc1n[nH]c(-c2ccccc2)n1)N1CCCCC1,3.52% (inactive),
CC(C)CC(=O)Nc1cc(C(F)(F)F)ccc1N1CCOCC1,-30.9% (inactive),
Cc1ccc(C2C3=C(Nc4[nH]n(-c5ccccc5)c(=O)c42)c2ccccc2C3=O)cc1 (centres undefined),,3.16 µM (active)
COc1cc(-c2nn3c(-c4cccc(C)c4)nnc3s2)cc(OC)c1OC,-23.6% [at 12.7 µM] (inactive),
O=C(c1ccco1)N1CCC2(CC1)CCN(c1ncccn1)CC2,4.8% [at 12.7 µM] (inactive),
Cc1ccc(OCC(=O)Nc2ccccc2C(=O)NC2CC2)cc1,16.8% [at 12.7 µM] (inactive),
CC1CCCN(C(=O)c2ccc3c(c2)C(=O)N(CCC2=CCCCC2)C3=O)C1 (centres undefined),,39.8 µM (active)
CN(C(=O)COC(=O)c1ccc(Br)o1)c1c(N)n(Cc2ccccc2)c(=O)[nH]c1=O,-30.9% [at 0.501 µM] (inactive),
COc1ccc(C2/C(=C(/O)c3ccccc3)C(=O)C(=O)N2C)c(OC)c1 (centres undefined),-3.6% [at 0.501 µM] (inactive),
O=C(COC(=O)c1cnccn1)Nc1ccc(Cl)cc1C(F)(F)F,-3.19% [at 0.501 µM] (inactive),
O=C(Nc1c2c(nn1-c1ccc(F)cc1)CS(=O)C2)C12CC3CC(CC(C3)C1)C2 (centres undefined),-7.51% [at 102 µM] (inactive),
Cc1ccc(NC(=O)c2c(NC(=O)CCC(=O)O)sc3c2CCCCC3)cc1,,28.2 µM (active)
COc1ccc2c(c1)c(=O)c(S(=O)(=O)c1ccc(F)cc1)cn2CC(=O)Nc1ccc(C)cc1C,-0.892% (inactive),

Compound,"activity, negative = inhibition",Potency
O=C(CN1C(=O)NC2(CCOc3ccccc32)C1=O)NCc1ccc(F)cc1 (centres undefined),28.5% [at 12.7 µM] (inactive),
CCCCN(CC)CCCNC(=O)c1nn(C)c2c1CS(=O)(=O)c1ccccc1-2,-9.82% (inactive),
CC(Sc1cccc[n+]1[O-])C(=O)Nc1cccc(S(=O)(=O)N2CCOCC2)c1 (centres undefined),,8.91 µM (active)
C=CCN(CC=C)CCOc1ccccc1[N+](=O)[O-],,17.8 µM (active)
O=C1C=C(c2ccc(Cl)cc2)C(=O)N1Nc1ccccc1,,7.94 µM (active)
Cc1oc2cc(Br)c(O)c(Br)c2c1C(=O)c1ccccc1,,44.7 µM (active)
Cc1cccc(NC(=O)CN2CCN(C(=O)C3CCN(C(=O)/C=C/c4ccccc4)CC3)CC2)c1C,14.7% [at 2.33 µM] (inactive),
CC(=O)Nc1cccc(NC(=O)c2c(-c3ccccc3)noc2C)c1,10.1% [at 12.7 µM] (inactive),
COc1cccc(CNC(=O)C(NS(=O)(=O)c2ccc3nc(C)sc3c2)C(C)C)c1 (centres undefined),5.41% (inactive),
CC1CCN(C(=S)c2ccc(-c3ccc(Cl)cc3Cl)o2)CC1,,8.91 µM (active)
COCCNC(=O)c1ccc2c(c1)N=C(C)c1cc(C)ccc1S2,-33.8% (inactive),
COc1ccccc1-c1cnn2c(N3CCOCC3)cc(C)nc12,26.6% [at 102 µM] (inactive),
CC1=NN(Cc2ccccc2)C(=O)/C1=C/c1ccc(N(C)C)cc1,,10 µM (active)
COc1cc(C2C(C(=O)c3ccc(C)o3)=C(O)C(=O)N2Cc2cccnc2)ccc1O (centres undefined),-13.2% (inactive),
CC1CCN(C(=O)C2CCN(S(=O)(=O)N3CCC4(CC3)OCCO4)CC2)CC1,-9.21% [at 102 µM] (inactive),
O=C(c1ccc(Br)cc1)N(Cc1cccs1)c1ccc(F)cc1,65% (inactive),
CCN(CC)CCN1C(=O)C2C(C(=O)Nc3ccc(Br)cc3)C3C=CC2(O3)C1C(=O)NC1CCCCC1 (centres undefined),,50.1 µM (active)
O=S(=O)(NCc1ccccc1Br)c1ccccc1Br,7.86% [at 2.33 µM] (inactive),
Cc1ccc(-c2nc(Cn3c(=O)cc(-c4ccccc4)c4c(C)nn(C)c43)c(C)o2)cc1,9.13% (inactive),
